Laboratory results: PubChem BioAssay (EPA / NIEHS)
Several values for one entry are separate records, joined by “and”; a condition that tells them apart may be missing. Equal values may be shown once. Results filed as inconclusive are left out. Some structures have more than one record in an assay (separate samples or runs), and their calls can disagree. Activity calls are given as the source filed them. Rule for the calls: active = hit-call score of the fitted dose curve at least 0.9, where 1 is the maximum; inconclusive = response in the unintended direction; inactive = score below 0.9.

What was measured:
[1] = target: Cellular tumor antigen p53 (Homo sapiens) (UniProt P04637); experiment: TOX21_p53_BLA_p2_ratio: Tox21 HCT-116 p53 Agonism Beta-lactamase Assay, Ratio, Phase 2 (AID 2283592)
Procedure, shortened: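 Ratio endpoint: beta-lactamase cleavage of CCF4-AM, blue (460 nm) over green (530 nm). HCT116 reporter line; 16 h treatment, 37C; substrate 2 h RT.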

[2] = TOX21_p53_BLA_p3_viability: Viability Assessment in the Tox21 HCT-116 p53 Agonism Beta-lactamase Assay, Phase 3 (AID 2283593);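 note: cells exposed to compound for 16 h before reading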
Procedure, shortened: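 Cellular ATP was quantified by CellTiter-Glo luminescence, read after 30 min at room temperature. Beforehand, HCT116 cells (4000/well) received compound 5 h post-seeding, 217-fold diluted from DMSO, then incubated 16 h at 37C.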

[3] = target: Cellular tumor antigen p53 (Homo sapiens) (UniProt P04637); experiment: TOX21_p53_BLA_p3_ratio: Tox21 HCT-116 p53 Agonism Beta-lactamase Assay, Ratio, Phase 3 (AID 2283596)
Procedure, shortened: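 Cells were seeded at 4000/well, rested 5 h at 37C, then dosed with DMSO compound solutions (217-fold dilution) for 16 h. CCF4-AM substrate was loaded for 2 h at room temperature, and the 460/530 nm emission ratio was fitted for gain of signal versus DMSO.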

[4] = TOX21_p53_BLA_p4_viability: Viability Assessment in the Tox21 HCT-116 p53 Agonism Beta-lactamase Assay, Phase 4 (AID 2283597);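 note: hits lower the luminescence signal meaning cytotoxicity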
Procedure, shortened: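 Cytotoxicity was inferred from loss of CellTiter-Glo luminescence. HCT116 cells had been dosed with compounds after 5 h plating, incubated 16 h at 37C and 5% CO2, and exposed to the CCF4-AM substrate for 2 h.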

[5] = target: Cellular tumor antigen p53 (Homo sapiens) (UniProt P04637); experiment: TOX21_p53_BLA_p5_ratio: Tox21 HCT-116 p53 Agonism Beta-lactamase Assay, Ratio, Phase 5 (AID 2283599)
Procedure, shortened: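 Beta-lactamase reporter ratio (blue 460 nm over green 530 nm, 405 nm excitation) after 2 h CCF4-AM loading, in HCT-116 cells exposed 16 h at 37 C to compounds pinned at 217-fold dilution. Increases relative to DMSO baseline scored.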

[6] = target: Cellular tumor antigen p53 (Homo sapiens) (UniProt P04637); experiment: TOX21_p53_BLA_p4_ratio: Tox21 HCT-116 p53 Agonism Beta-lactamase Assay, Ratio, Phase 4 (AID 2283601)
Procedure, shortened: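 Signal is the blue/green (460nm/530nm) ratio of cleaved versus uncleaved CCF4-AM substrate, read after 2 h substrate loading. Cells were HCT116 carrying the p53-responsive beta-lactamase reporter, dosed 16 h at 37C, 5% CO2; CellTiter-Glo measured in parallel.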

[7] = Tanguay_ZF_120hpf_MORT_legacy: (Legacy) Oregon State University Tanguay Lab 120 Hour Post-fertilization zebrafish Assay for Mortality (AID 2283633)
Procedure, shortened: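 Dechorionated Tropical 5D wild-type zebrafish embryos, one per well from 6 hpf, were statically exposed at 28C in the dark until 120 hpf (0.64% DMSO final). Mortality was scored as present/absent by brightfield microscopy, fitted positively versus DMSO.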

[8] = Tanguay_ZF_120hpf_YSE_legacy: (Legacy) Oregon State University Tanguay Lab 120 Hour Post-fertilization zebrafish Assay for Yolk Sac Edema (AID 2283634);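 for AC50: actives raise the incidence of yolk sac edema above the DMSO baseline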
Procedure, shortened: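 Tropical 5D wild-type embryos, dechorionated with pronase at 4 hpf, were exposed singly from 6 hpf to 120 hpf under static, sealed, dark conditions at 28C with 0.64% DMSO final. Yolk sac edema was scored present/absent by brightfield microscopy.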

[9] = Tanguay_ZF_120hpf_AXIS_legacy: (Legacy) Oregon State University Tanguay Lab 120 Hour Post-fertilization zebrafish Assay for Body Axis Malformation (AID 2283635);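 for AC50: potency for an increased fraction of larvae scored with body axis malformation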
Procedure, shortened: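 Tropical 5D wild-type zebrafish embryos, dechorionated with pronase at 4 hpf, were placed singly in wells at 6 hpf and exposed statically to test chemical (0.64% DMSO final) at 28C until 120 hpf, then scored by brightfield for body axis defects.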

[10] = Tanguay_ZF_120hpf_EYE_legacy: (Legacy) Oregon State University Tanguay Lab 120 Hour Post-fertilization zebrafish Assay for Eye Malformation (AID 2283636);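 note: binary presence or absence of eye malformation scored by brightfield in 120 hpf larvae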
Procedure, shortened: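 Binary brightfield scoring of eye defects at 120 hpf after static exposure from 6 hpf of single pronase-dechorionated wild-type embryos (28C, 0.64% DMSO). Non-mortality endpoints omitted where embryos died; fit vs DMSO.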

[11] = Tanguay_ZF_120hpf_SNOU_legacy: (Legacy) Oregon State University Tanguay Lab 120 Hour Post-fertilization zebrafish Assay for Snout Malformation (AID 2283637)
Procedure, shortened: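 Binary snout-malformation call at 120 hpf in wild-type 5D embryos, chorion removed by pronase, under static exposure from 6 hpf at 28C (0.64% DMSO). Embryos dying by 24 or 120 hpf excluded.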

[12] = Tanguay_ZF_120hpf_JAW_legacy: (Legacy) Oregon State University Tanguay Lab 120 Hour Post-fertilization zebrafish Assay for Jaw Malformation (AID 2283638);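 for AC50: active means more embryos with jaw malformation than DMSO controls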
Procedure, shortened: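 Tropical 5D wild-type embryos, dechorionated with pronase at 4 hpf, were placed singly per well at 6 hpf and statically exposed at 28C until 120 hpf (0.64% DMSO final). Jaw malformation scored as present/absent by brightfield microscopy at 120 hpf, analyzed relative to DMSO.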

[13] = Tanguay_ZF_120hpf_OTIC_legacy: (Legacy) Oregon State University Tanguay Lab 120 Hour Post-fertilization zebrafish Assay for Otic Vesicle Malformation (AID 2283639)
Procedure, shortened: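 Statically exposed wild-type 5D zebrafish embryos, kept sealed and dark at 28C through 120 hours post fertilization, were examined by brightfield microscopy for otic vesicle defects. Responses were recorded as present or absent and analysed relative to DMSO.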

[14] = Tanguay_ZF_120hpf_PE_legacy: (Legacy) Oregon State University Tanguay Lab 120 Hour Post-fertilization zebrafish Assay for Pericardial Edema (AID 2283640);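 for AC50: potency for increased incidence of pericardial edema versus DMSO baseline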
Procedure, shortened: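 Tropical 5D wild-type zebrafish embryos were exposed statically to 120 hpf at 28C, sealed and foil-covered, in 0.64% DMSO final. Pericardial edema was scored present/absent by brightfield microscopy; dead embryos were not scored.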

[15] = Tanguay_ZF_120hpf_BRAI_legacy: (Legacy) Oregon State University Tanguay Lab 120 Hour Post-fertilization zebrafish Assay for Brain Malformation (AID 2283641)
Procedure, shortened: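 Tropical 5D wild-type zebrafish embryos were exposed statically in sealed, foil-covered plates at 28C until 120 hpf, with 0.64% (vol/vol) final DMSO. Brain malformation was scored present/absent by brightfield microscopy, relative to DMSO baseline.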

[16] = Tanguay_ZF_120hpf_PFIN_legacy: (Legacy) Oregon State University Tanguay Lab 120 Hour Post-fertilization zebrafish Assay for Pectoral Fin Malformation (AID 2283648);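 note: each larva judged yes or no for fin defect by brightfield with dead larvae skipped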
Procedure, shortened: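 Pectoral fin malformation was recorded as a binary endpoint at 120 hpf in wild-type Tropical 5D larvae, which had been dechorionated and exposed statically from 6 hpf at 28C in 0.64% DMSO. Dead embryos were excluded.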

[17] = Tanguay_ZF_120hpf_CFIN_legacy: (Legacy) Oregon State University Tanguay Lab 120 Hour Post-fertilization zebrafish Assay for Caudal Fin Malformation (AID 2283649)
Procedure, shortened: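 Tropical 5D wild-type embryos, dechorionated with pronase at 4 hpf, were placed singly in wells at 6 hpf and statically exposed to compound at 28C until 120 hpf (0.64% DMSO). Caudal fin malformation was scored present/absent by brightfield microscopy.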

[18] = Tanguay_ZF_120hpf_PIG_legacy: (Legacy) Oregon State University Tanguay Lab 120 Hour Post-fertilization zebrafish Assay for Pigmentation Malformation (AID 2283650)
Procedure, shortened: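 Pigment malformation recorded as a binary call at 120 hpf in zebrafish (Tropical 5D) exposed singly from 6 hpf after pronase dechorionation. Static, sealed, 28C exposure, 0.64% DMSO; mortality excludes scoring; positive-direction fit against DMSO.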

[19] = TOX21_p53_BLA_p5_viability: Viability Assessment in the Tox21 HCT-116 p53 Agonism Beta-lactamase Assay, Phase 5 (AID 2283600)
Procedure, shortened: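 Luciferase-coupled ATP quantitation of cells treated for 16 h (37C, 5% CO2) with test chemicals delivered in DMSO via a 217-fold dilution; 4000 cells/well; reagent incubated 30 min at room temperature before luminescence reading.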

[20] = Tanguay_ZF_120hpf_SOMI_legacy: (Legacy) Oregon State University Tanguay Lab 120 Hour Post-fertilization zebrafish Assay for Somite Malformation (AID 2283647)
Procedure, shortened: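 Tropical 5D wild-type zebrafish embryos, dechorionated with pronase at 4 hpf, were placed singly at 6 hpf and statically exposed until 120 hpf at 28C in 0.64% DMSO. Somite malformation was scored present/absent by brightfield microscopy versus DMSO.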

Measured: AC50

Cellular tumor antigen p53 (Homo sapiens), sequence (P04637 whole entry, looked up): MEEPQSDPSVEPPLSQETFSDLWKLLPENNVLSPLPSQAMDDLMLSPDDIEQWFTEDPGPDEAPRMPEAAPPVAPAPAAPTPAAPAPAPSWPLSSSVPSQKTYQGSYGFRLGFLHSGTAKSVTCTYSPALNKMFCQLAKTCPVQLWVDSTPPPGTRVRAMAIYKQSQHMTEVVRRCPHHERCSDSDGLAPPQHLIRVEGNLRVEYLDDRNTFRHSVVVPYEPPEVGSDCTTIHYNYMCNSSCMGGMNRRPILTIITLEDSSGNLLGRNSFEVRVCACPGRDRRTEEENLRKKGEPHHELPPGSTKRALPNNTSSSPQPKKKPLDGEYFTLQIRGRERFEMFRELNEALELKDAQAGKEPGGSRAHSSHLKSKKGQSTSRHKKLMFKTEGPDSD

S=c1[nH]c2ccccc2s1
active: [8] 11.7 µM | [9] 36.7 µM | [10] 42.1 µM | [11] 40.7 µM | [12] 10.7 µM | [13] 11.2 µM | [14] 37.6 µM | [15] 40.7 µM | [16] 10.4 µM | [17] 31.9 µM | [18] 39.6 µM
inactive: [1] | [2] | [3] | [4] | [5] | [6] | [7]

Oc1ccccc1O
inactive: [1] | [2] | [3] | [5] | [19] | [6] | [7] | [8] | [9] | [10] | [11] | [14] | [16] | [17]
active: [2] 74.5 µM | [4] 70.9 µM and 46.5 µM | [6] 73.5 µM

CCCCC(CC)COC(=O)CCCCCCCC(=O)OCC(CC)CCCC (stereo not given)
not listed: [14] | [15] | [18]
inactive: all other assays above

Cc1ccc(C(C)(C)C)c(O)c1
active: [4] 43.2 µM | [6] 69 µM
inactive: [1] | [2] | [3] | [5] | [19] | [6] | [7] | [8] | [9] | [11] | [12] | [13] | [14] | [15] | [20] | [16] | [17]

O=C1O[C@H]([C@H](O)CO)C(O)=C1O
not listed: [11] | [13] | [14] | [18] | [19]
inactive: all other assays above

Cc1cc(Cc2ccc(N)c(C)c2)ccc1N
not listed: [6]
inactive: all other assays above

CC(C)(O)c1ccc(CNC(=O)c2cccnc2Oc2ccc(F)cc2)cc1
not listed: [5] | [6] | [20]
inactive: all other assays above

CCCC[C@H]1CN(CC2CCOCC2)C(=O)OC12CCN(C1(C)CCN(C(=O)c3c(C)ncnc3C)CC1)CC2
not listed: [18] | [20]
inactive: all other assays above

CCc1nc(N)nc(N)c1-c1ccc(Cl)cc1
active: [1] 58.9 µM and 27 µM | [2] 46.1 µM and 18.5 µM | [4] 18.3 µM and 15.9 µM and 10.4 µM | [19] 15.3 µM | [6] 47.9 µM
inactive: [1] | [3] | [5] | [19] | [6] | [7] | [8] | [9] | [12] | [13] | [14] | [15] | [16] | [17]

CCOCCOCCO
not listed: [4] | [18] | [19] | [20]
inactive: all other assays above

O=C1c2c(O)cccc2Cc2cccc(O)c21
not listed: [16] | [18]
inactive: all other assays above

O=C1OC(c2ccc(O)cc2)(c2ccc(O)cc2)c2ccccc21
not listed: [13] | [15] | [20]
inactive: all other assays above
